Data taken from a collection of fitness landscapes (doi:10.1016/j.celrep.2020.107928).
Whole data set: some 81,000 sequences, median “one-hybrid fitness for binding parS DNA” near -0.17, cut for the highest 2% near 0.51. The entries come from a sample that favours the highest values as a whole.

B1: Caulobacter ParB omega fusion; a variant is named by its letters at X, in order, B8GW30 (parent)
chain: MESVVVGEPGMSEGRRGLGRGLSALLGEVDAAPAQAPGEQLGGSREAPIEILQRNPDQPRRTFREEDLEDLSNSIREKGVLQPILVRPSPDTAGEYQIVAGERAWRAAQRAGLKTVPIMVRELDDLAVLEIGIIENVQRADLNVLEEALSYKVLMEKFERTQENIAQTIGKSXSHVANXMRLLXLPDEVQSYLVSGELTAXHARAIAAAADPVALAKQIIEGGLSVRETEALARKAPNLSAGKSKGGRPPRVKDTDTQALESDLSSVLGLDVSIDHRGSTGTLTITYATLEQLDDLCNRLTRGI

Variants of: B1
Experiment: one-hybrid fitness for binding parS DNA (scaled: cognate 1, non-cognate 0); higher = stronger binding
Conditions: with parS DNA site
Outline: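 Fitness is the rescaled log change in variant-to-wild-type read ratio, measured by Illumina sequencing of plasmids before and after bacterial one-hybrid selection. The scale puts cognate at 1 and non-cognate at 0. Selection of Caulobacter ParB libraries, four specificity codons randomised, took place in E. coli USO with a HIS3 reporter, site 19 bp from the promoter, over 48 hours at 37°C on M9-minus-histidine with 0.1 mM IPTG and 5 mM 3-AT.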

| Variant | one-hybrid fitness for binding parS DNA |
| --- | --- |
| DTAQ | ≤ 0.2 |
| AYES | ≤ 0.2 |
| PDYS | ≤ 0.2 |
| LGYC | ≤ 0.2 |
| PVSM | ≤ 0.2 |
| RIKA | 0.745 |
| NIVA | ≤ 0.2 |
| RIVA | 0.585 |
| YQPY | ≤ 0.2 |
| GEYG | ≤ 0.2 |
| TWSS | ≤ 0.2 |
| LCRP | ≤ 0.2 |
| RKNQ | ≤ 0.2 |
| RKDH | 0.231 |
| RKDG | 0.939 |
| RKDN | 0.329 |
| RKNR | ≤ 0.2 |
| RKNG | 0.907 |
| TSWS | ≤ 0.2 |
| KARL | ≤ 0.2 |
| PVGS | ≤ 0.2 |
| QVWC | ≤ 0.2 |
| RHFN | 0.319 |
| RHFP | ≤ 0.2 |
| RHFT | 0.707 |
| RHAT | 0.865 |

| Variant | one-hybrid fitness for binding parS DNA |
| --- | --- |
| RHAM | 0.28 |
| RHAY | 0.403 |
| HWFS | ≤ 0.2 |
| RPMV | ≤ 0.2 |
| ETTA | ≤ 0.2 |
| SPEG | ≤ 0.2 |
| RPSC | ≤ 0.2 |
| RSSN | 0.436 |
| RESC | 0.215 |
| RSSC | 0.966 |
| RSSH | ≤ 0.2 |
| RCSC | 0.961 |
| TKKI | ≤ 0.2 |
| QGCC | ≤ 0.2 |
| LEMT | ≤ 0.2 |
| CTGE | ≤ 0.2 |
| VMPA | ≤ 0.2 |
| NSSL | ≤ 0.2 |
| RLPT | 0.58 |
| RLPQ | ≤ 0.2 |
| RLIH | 0.21 |
| RLID | ≤ 0.2 |
| RLIT | 0.795 |
| RLPK | ≤ 0.2 |
| TGTF | ≤ 0.2 |
| DRTR | ≤ 0.2 |

| Variant | one-hybrid fitness for binding parS DNA |
| --- | --- |
| QHDH | ≤ 0.2 |
| KIRG | ≤ 0.2 |
| MVRP | ≤ 0.2 |
| RAFT | 0.847 |
| RAFD | ≤ 0.2 |
| RAAK | ≤ 0.2 |
| RAFH | 0.204 |
| RAAF | 0.242 |
| RAAT | 0.909 |
| CANR | ≤ 0.2 |
| WEPV | ≤ 0.2 |
| HEHL | ≤ 0.2 |
| CTTW | ≤ 0.2 |
| FEAS | ≤ 0.2 |
| RTFA | 0.592 |
| DTFA | ≤ 0.2 |
| DTAA | ≤ 0.2 |
| RTAA | 0.579 |
| QTHE | ≤ 0.2 |
| PSQT | ≤ 0.2 |
| QCPA | ≤ 0.2 |
| YTPS | ≤ 0.2 |
| DLFA | ≤ 0.2 |
| NLAA | ≤ 0.2 |
| KLFA | ≤ 0.2 |
| DLAA | ≤ 0.2 |

| Variant | one-hybrid fitness for binding parS DNA |
| --- | --- |
| RLFA | 0.606 |
| RLAA | 0.582 |
| IAKG | ≤ 0.2 |
| FVAR | ≤ 0.2 |
| RFPC | 0.424 |
| RFIC | 0.657 |
| RFWN | ≤ 0.2 |
| RFIP | ≤ 0.2 |
| RFIS | 0.777 |
| RFIH | ≤ 0.2 |
| RFID | ≤ 0.2 |
| NFIG | ≤ 0.2 |
| RFIG | 0.685 |
| RFWS | 0.836 |
| RFWP | ≤ 0.2 |
| RFPG | 0.502 |
| EHMG | ≤ 0.2 |
| LHVL | ≤ 0.2 |
| AIIN | ≤ 0.2 |
| FIYG | ≤ 0.2 |
| PRHT | ≤ 0.2 |
| KCHS | ≤ 0.2 |
| KAGT | ≤ 0.2 |
| QCPW | ≤ 0.2 |
| RFPD | ≤ 0.2 |
| RFYS | 1.01 |

| Variant | one-hybrid fitness for binding parS DNA |
| --- | --- |
| RFLD | ≤ 0.2 |
| RFYP | ≤ 0.2 |
| RFRS | 0.954 |
| RFPS | 0.551 |
| RFRD | ≤ 0.2 |
| RFRN | 0.429 |
| RFLN | 0.415 |
| RFYD | ≤ 0.2 |
| RFLS | 0.997 |
| RFPH | ≤ 0.2 |
| PVIC | ≤ 0.2 |
| MHEG | ≤ 0.2 |
| VPDG | ≤ 0.2 |
| LNYC | ≤ 0.2 |
| HRFQ | ≤ 0.2 |
| VPPW | ≤ 0.2 |
| DFQA | ≤ 0.2 |
| NFRA | ≤ 0.2 |
| KFQA | ≤ 0.2 |
| RFQA | 0.579 |
| RFIA | 0.373 |
| RFCA | 0.518 |
| RFPA | ≤ 0.2 |
| RFYA | 0.578 |
| RFRA | 0.602 |
| SFRA | ≤ 0.2 |

| Variant | one-hybrid fitness for binding parS DNA |
| --- | --- |
| ANER | ≤ 0.2 |
| NGTK | ≤ 0.2 |
| GATP | ≤ 0.2 |
| TTRY | ≤ 0.2 |
| HALT | ≤ 0.2 |
| WTPL | ≤ 0.2 |
| KHYV | ≤ 0.2 |
| QFRS | ≤ 0.2 |
| RFDT | 0.693 |
| RFDR | ≤ 0.2 |
| DFHT | ≤ 0.2 |
| RFWT | 0.649 |
| DFDT | ≤ 0.2 |
| RFHT | 0.853 |
| RFGT | 0.775 |
| RFGP | ≤ 0.2 |
| NFWT | ≤ 0.2 |
| RFHD | ≤ 0.2 |
| RFWD | ≤ 0.2 |
| NFGT | ≤ 0.2 |
| FTEL | ≤ 0.2 |
| WFGR | ≤ 0.2 |
| AVPM | ≤ 0.2 |
